Assay [1] can be described thus: Nuclear factor erythroid 2-related factor 2/antioxidant responsive element (Nrf2/ARE) small molecule agonists: luciferase reporter gene qHTS assay in human keratinocytes (AID 1919969). Note: nearly all actives have a fitted effect of over 35% in size. Note: potency is the fitted concentration of half-maximal effect.
The target of assay [2] is Gonadotropin-releasing hormone receptor (Homo sapiens) (UniProt P30968). As to the kind of experiment: Human gonadotropin-releasing hormone receptor (GnRHR) small molecule agonists, calcium flux assay in GnRHR-HEK293 cells (AID 1920063). Note: nearly all actives have a fitted effect of over 35% in size. In a few lines:
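HEK293 cells stably expressing human GnRHR were plated 18 h at 37 °C, loaded with calcium dye 1 h at 37 °C, then given compound in agonist mode; fluorescence (Ex/Em 480/540) read kinetically for 3 min at 1 s intervals.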
A general note: Calcium flux is commonly read through the fluorescence of an indicator in the cells.

The target of assay [3] is KiSS-1 receptor (Homo sapiens) (UniProt Q969F8). As to the kind of experiment: Human kisspeptin (KISS1R) small molecule agonists, calcium flux assay in KISS1R-HEK293 cells (AID 1920064; active = well fitted activation curve with a large enough effect in the repeat runs). Summed up: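 HEK293 cells stably expressing human KISS1R were plated 18 h at 37 °C, loaded with calcium dye for 1 h at 37 °C, then given compound by pin tool. Fluorescence (Ex/Em 480/540) was read kinetically for 3 min.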

Assay [4] can be described thus: G protein-coupled receptor (GPCR) small molecule agonists, calcium flux assay: HEK293 wild type cell line counter screen (AID 1920065). Summed up: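 Cells were plated and cultured 18 h at 37 C/5% CO2, then loaded with calcium dye for 1 h at 37 C. Compounds in DMSO were pin-transferred in agonist mode, and fluorescence (Ex/Em 480/540) was read kinetically for 3 min at 1 s intervals.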

Assay [5] can be described thus: p53 small molecule agonists, cell-based qHTS assay with human liver microsomes (AID 1963577). Summed up:
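p53RE-bla cells, 4,000/well, compound added after 5 h, with human liver microsomes 0.5 mg/mL and NADPH 0.5 mg/mL final; 16 h at 37 C, then LiveBLAzer 2 h RT, fluorescence.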
In general terms: Quantitative high-throughput screening tests each substance at several concentrations.

Assay [6] can be described thus: p53 small molecule agonists, cell-based qHTS assay with rat liver microsomes (AID 1963578). In a few lines:
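p53RE-bla cells, 4,000/well, pre-incubated 5 h, then given compounds plus rat liver microsomes (0.5 mg/mL final) and NADPH (0.5 mg/mL final). Incubation 16 h at 37 C; beta-lactamase reporter read by LiveBLAzer fluorescence after 2 h at room temperature.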

Assay [7] is described as follows: p53 small molecule agonists, cell-based qHTS assay with human liver microsomes: qHTS cell viability counter screen (AID 1963579). Note: nearly all actives have a fitted effect of over 45% in size. Note: potency is the fitted concentration of half-maximal effect. In a few lines:
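p53RE-bla cells, 4,000/well, dosed 5 hours after plating, with human liver microsomes (0.5 mg/mL final) plus NADPH (0.5 mg/mL final), 16 hours at 37 C. Viability read as CellTiter-Glo luminescence after 30 min at room temperature.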

Assay [8] can be described thus: p53 small molecule agonists, cell-based qHTS assay with rat liver microsomes: qHTS cell viability counter screen (AID 1963580). Note: nearly all actives have a fitted effect of over 45% in size. Summed up: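 Viability is assessed in parallel with the p53 reporter read: HCT-116 p53RE-bla cells receive compounds plus rat microsomes and NADPH (0.5 mg/mL final apiece), incubate 16 h at 37 C, and then CellTiter-Glo luminescence is recorded.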

A short description of assay [9]: p53 small molecule agonists, cell-based qHTS assay: qHTS cell viability counter screen (AID 1963581). Note: nearly all actives have a fitted effect of over 45% in size. Summed up:
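p53RE-bla HCT-116 cells were exposed to compounds for 16 h at 37 C; after the beta-lactamase FRET read in the same wells, CellTiter-Glo was added and luminescence (intracellular ATP) read after 30 min at room temperature.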

A short description of assay [10]: p53 small molecule agonists, cell-based qHTS assay (AID 1963582; active = well fitted activation curve with a large enough effect in the signal ratio in the repeat runs, not every such curve was filed as active; the % refers to the signal ratio). Summed up: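 p53RE-bla beta-lactamase reporter cells rested 5 h at 37 C/5% CO2, then received compounds in DMSO by pin transfer and were incubated 16 h at 37 C. LiveBLAzer B/G FRET substrate was loaded for 2 h at room temperature before fluorescence reading.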
In assay [11] the target is 5-hydroxytryptamine receptor 2A (Homo sapiens) (UniProt P28223). Put plainly: 5-hydroxytryptamine receptor 2A (HTR2A) small molecule antagonists, cell-based qHTS assay (AID 1963586). Note: nearly all actives have a fitted effect of over 45% in size. Summed up:
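Antagonist-mode intracellular calcium assay: DOI (4 nM) added after 5 min compound pre-incubation at room temperature to dye-loaded HTR2A-CHO cells. Fluorescence followed for 3 min, sampled every second.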

Assay [12] shares this target. As to the kind of experiment: 5-hydroxytryptamine receptor 2A (HTR2A) small molecule agonists, cell-based qHTS assay (AID 1963587). Note: nearly all actives have a fitted effect of over 30% in size. In a few lines:
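CHO cells stably expressing human HTR2A, plated 18 h, loaded with calcium dye 1 h at 37 C. Agonist mode: compounds added and intracellular calcium fluorescence recorded kinetically for 2 min at 1 sec intervals.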

A short description of assay [13]: cAMP Responsive Elements (CRE) small molecule agonists, cell-based qHTS assay (AID 1963590). In a few lines: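 CRE-bla HEK 293T cells in DMEM with 10% dialyzed FBS, NEAA, pyruvate and 25 mM HEPES were plated 18 h at 37 C/5% CO2, then exposed to compounds in DMSO for 3 h before LiveBLAzer B/G FRET substrate addition.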
Assay [14] is described as follows: cAMP Responsive Elements (CRE) small molecule antagonists, cell-based qHTS assay (AID 1963591; active = well fitted inhibition curve with a large enough effect in the signal ratio in the repeat runs, not every such curve was filed as active; the % refers to the signal ratio). Summed up:
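CRE-bla HEK293T cells were plated 18 h at 37 °C/5% CO2, pinned with compound in DMSO, then stimulated with NKH477 at 0.25 uM final for 3 h. LiveBLAzer B/G FRET substrate was added and plates incubated 2 h at room temperature.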

The target in assay [15] is Beta-2 adrenergic receptor (Homo sapiens) (UniProt P07550). As to the kind of experiment: Adrenergic beta2 receptor (ADRB2) small molecule antagonists, cell-based qHTS assay (AID 1963592). Note: series mostly up to about 92 µM; nearly all actives have a fitted effect of over 50% in size. In a few lines:
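Cells (CHO, stable ADRB2 overexpression) incubated 18-20hr at 37C; compounds added from DMSO; agonist mix (1nM isoproterenol, 100uM IBMX, 25uM Ro-20-1724) added; 0.5hr RT; d2-cAMP and anti-cAMP-cryptate added; 1hr RT; 665/615 nm read.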

The target in assay [16] is D(2) dopamine receptor (Homo sapiens) (UniProt P14416). As to the kind of experiment: Dopamine D2 receptor (DRD2) small molecule agonists, cell-based qHTS assay (AID 1963594). Note: nearly all actives have a fitted effect of over 35% in size. Summed up:
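HEK293 cells stably expressing human DRD2, pre-treated with PDE inhibitor Ro20-1724 (0.1 mM final) and compound 10 min at room temperature, then stimulated with NKH477 (200nM […]) for 30 min. cAMP read by HTRF (665/620 nm).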

For assay [17], the target named is Muscarinic acetylcholine receptor M1 (Homo sapiens) (UniProt P11229). As to the kind of experiment: Cholinergic receptor muscarinic 1 (CHRM1) small molecule antagonists, cell-based qHTS assay (AID 1963588). Note: nearly all actives have a fitted effect of over 40% in size. Summed up:
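CHRM1-CHO calcium-flux assay, antagonist mode. Cells were seeded 18 h, dye-loaded 1 h at 37 C and given compound for 5 min at RT, then acetylcholine was added at 50nM. FDSS fluorescence was read 3 min; 15 concentrations, three runs.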

Assay [18] has the same target. Put plainly: Cholinergic receptor muscarinic 1 (CHRM1) small molecule agonists, cell-based qHTS assay (AID 1963589). Note: nearly all actives have a fitted effect of over 35% in size. In a few lines:
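CHO cells stably expressing human CHRM1, seeded 18 h at 37 C/5% CO2, dye-loaded 1 h at 37 C, then given compound in agonist mode; intracellular calcium fluorescence read kinetically at 1 s intervals. Fifteen concentrations, three independent runs.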

Assay [19] deals with D(2) dopamine receptor (Homo sapiens) (UniProt P14416). As to the kind of experiment: Dopamine D2 receptor (DRD2) small molecule antagonists, cell-based qHTS assay (AID 1963595; active = well fitted inhibition curve with a large enough effect in the signal ratio in the repeat runs, with a control signal flat; the % refers to the signal ratio). In a few lines: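 Antagonist mode in DRD2-HEK293 cells: after compound addition with 0.1 mM Ro20-1724, cells received quinpirole (12 nM) and NKH477 (200 nM) for 30 min at room temperature; HTRF cAMP read after 1 h detection.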

Each structure is given as a SMILES string. Unmarked numbers belong to inactive results. Inconclusive results are not listed. Calls of active or inactive are those of the source. Unless noted, calls come from the whole dose curve.

The values that follow come from PubChem BioAssay (Tox21).

Chain of D(2) dopamine receptor (Homo sapiens) (P14416 whole entry, looked up): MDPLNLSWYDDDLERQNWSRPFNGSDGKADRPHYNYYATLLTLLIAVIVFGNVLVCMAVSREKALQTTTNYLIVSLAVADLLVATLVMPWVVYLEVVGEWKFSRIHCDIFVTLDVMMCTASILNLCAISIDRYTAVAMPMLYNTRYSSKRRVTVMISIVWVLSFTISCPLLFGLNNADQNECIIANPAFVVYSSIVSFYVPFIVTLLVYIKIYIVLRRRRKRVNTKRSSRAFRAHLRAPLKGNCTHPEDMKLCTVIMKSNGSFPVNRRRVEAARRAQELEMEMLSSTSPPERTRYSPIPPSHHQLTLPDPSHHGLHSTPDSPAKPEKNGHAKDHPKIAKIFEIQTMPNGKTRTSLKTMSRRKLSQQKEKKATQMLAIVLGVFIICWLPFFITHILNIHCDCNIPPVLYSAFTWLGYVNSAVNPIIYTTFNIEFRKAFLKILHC
Chain of KiSS-1 receptor (Homo sapiens) (Q969F8 whole entry, looked up): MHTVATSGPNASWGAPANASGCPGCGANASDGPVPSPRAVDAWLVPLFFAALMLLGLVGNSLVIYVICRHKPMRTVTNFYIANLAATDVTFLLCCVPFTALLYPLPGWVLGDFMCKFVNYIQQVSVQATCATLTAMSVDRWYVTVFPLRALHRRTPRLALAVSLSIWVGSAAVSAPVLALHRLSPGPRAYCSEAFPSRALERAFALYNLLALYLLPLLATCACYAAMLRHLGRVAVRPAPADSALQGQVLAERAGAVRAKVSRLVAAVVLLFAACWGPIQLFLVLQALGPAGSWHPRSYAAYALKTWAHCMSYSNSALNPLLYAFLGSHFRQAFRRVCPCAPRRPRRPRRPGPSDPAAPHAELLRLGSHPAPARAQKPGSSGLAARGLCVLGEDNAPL
Chain of Beta-2 adrenergic receptor (Homo sapiens) (P07550 whole entry, looked up): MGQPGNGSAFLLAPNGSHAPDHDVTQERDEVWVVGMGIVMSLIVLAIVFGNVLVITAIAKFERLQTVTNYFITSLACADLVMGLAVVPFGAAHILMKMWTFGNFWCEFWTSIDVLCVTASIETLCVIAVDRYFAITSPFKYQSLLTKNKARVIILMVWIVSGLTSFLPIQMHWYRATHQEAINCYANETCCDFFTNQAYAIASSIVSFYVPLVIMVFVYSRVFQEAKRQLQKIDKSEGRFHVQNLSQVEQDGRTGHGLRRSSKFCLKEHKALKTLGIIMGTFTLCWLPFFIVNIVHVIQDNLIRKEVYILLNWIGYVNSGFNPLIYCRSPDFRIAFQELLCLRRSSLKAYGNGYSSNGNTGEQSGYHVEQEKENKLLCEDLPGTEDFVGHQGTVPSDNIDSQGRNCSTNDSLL
Chain of Gonadotropin-releasing hormone receptor (Homo sapiens) (P30968 whole entry, looked up): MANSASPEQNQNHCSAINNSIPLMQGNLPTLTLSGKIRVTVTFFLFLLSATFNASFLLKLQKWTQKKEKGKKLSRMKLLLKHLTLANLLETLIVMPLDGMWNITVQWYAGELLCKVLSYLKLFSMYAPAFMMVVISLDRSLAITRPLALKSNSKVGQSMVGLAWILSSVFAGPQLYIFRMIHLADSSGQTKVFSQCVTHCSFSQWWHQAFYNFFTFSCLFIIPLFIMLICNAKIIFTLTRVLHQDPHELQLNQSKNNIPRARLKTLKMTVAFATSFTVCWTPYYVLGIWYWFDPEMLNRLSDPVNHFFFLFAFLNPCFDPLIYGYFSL
Chain of 5-hydroxytryptamine receptor 2A (Homo sapiens) (P28223 whole entry, looked up): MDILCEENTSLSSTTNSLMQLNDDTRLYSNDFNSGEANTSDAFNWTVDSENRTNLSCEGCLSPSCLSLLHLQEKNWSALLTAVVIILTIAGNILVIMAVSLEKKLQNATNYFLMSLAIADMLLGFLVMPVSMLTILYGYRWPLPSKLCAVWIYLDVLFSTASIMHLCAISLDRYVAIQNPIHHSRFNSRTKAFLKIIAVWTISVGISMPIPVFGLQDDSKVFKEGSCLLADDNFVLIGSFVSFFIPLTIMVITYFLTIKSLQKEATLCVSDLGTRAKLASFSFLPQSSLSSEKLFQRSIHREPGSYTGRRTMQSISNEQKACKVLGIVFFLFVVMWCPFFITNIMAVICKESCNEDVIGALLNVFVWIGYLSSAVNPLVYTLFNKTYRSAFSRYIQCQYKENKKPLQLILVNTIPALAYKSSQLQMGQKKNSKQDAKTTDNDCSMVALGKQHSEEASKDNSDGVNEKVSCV
Chain of Muscarinic acetylcholine receptor M1 (Homo sapiens) (P11229 whole entry, looked up): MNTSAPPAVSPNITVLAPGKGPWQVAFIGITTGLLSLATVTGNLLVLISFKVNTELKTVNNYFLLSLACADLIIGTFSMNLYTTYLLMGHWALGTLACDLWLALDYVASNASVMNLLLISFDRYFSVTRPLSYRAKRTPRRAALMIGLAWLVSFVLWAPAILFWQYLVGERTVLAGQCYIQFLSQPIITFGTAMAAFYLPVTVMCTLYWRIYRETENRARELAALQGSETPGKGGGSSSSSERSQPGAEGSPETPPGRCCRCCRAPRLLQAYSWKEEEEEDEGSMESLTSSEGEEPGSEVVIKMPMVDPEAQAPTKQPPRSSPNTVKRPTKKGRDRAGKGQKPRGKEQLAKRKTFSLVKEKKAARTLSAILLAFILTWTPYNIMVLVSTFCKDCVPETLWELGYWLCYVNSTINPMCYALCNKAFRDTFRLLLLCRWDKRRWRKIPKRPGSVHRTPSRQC

For `CCC(C)c1cc(C(C)(C)C)c(O)c(C(C)(C)C)c1` (stereo not given), in assay [1], the Potency was 16.9 µM (active). The Potency entry in assay [2], in assay [3], in assay [4], in assay [5], in assay [6] and in [7] was “inactive” each time. In addition, the Potency result in [8], in assay [9], in assay [10], in assay [11], in assay [12] and in [13] was “inactive” each time. Besides, the Potency entry in assay [14], in assay [15] and in assay [16] was “inactive” throughout.

Turning to `O=C(CC(=O)c1ccccc1)c1ccccc1`, the Potency in [1] was 32.9 µM (active). Further, the Potency entry in [2], in [3], in assay [4], in assay [5], in assay [6] and in assay [7] was “inactive” in each case. Moreover, the Potency entry in assay [8], in [9], in [10], in [11], in assay [17] and in assay [18] was “inactive” throughout. Besides, the Potency entry in assay [14], in [15] and in assay [19] was “inactive” throughout.

For `COC(=O)NCCC[Si](OC)(OC)OC`, the values for the Potency in assay [1] and in assay [7] were 54.5 µM (active) and 20.4 µM (active), respectively. For the same compound, the Potency entry in assay [2], in [3], in assay [4], in assay [5], in [6] and in assay [8] was “inactive” in each case. Also, the Potency result in assay [9], in [10], in assay [11], in assay [17], in [18] and in [13] was “inactive” in each case. Further, the Potency entry in [14], in assay [15] and in assay [16] was “inactive” throughout.

For `O=[N+]([O-])c1ccc(Nc2ccc(Nc3ccccc3)c(S(=O)(=O)O)c2)c([N+](=O)[O-])c1`, the Potency result in assay [1], in [2], in assay [3], in assay [4], in assay [5] and in assay [6] was “inactive” in each case. Further, the Potency entry in assay [7], in assay [8], in [9], in assay [10], in [11] and in assay [12] was “inactive” in each case. Also, the Potency result in [17], in assay [18], in [14], in [15] and in [19] was “inactive” each time.

As for `CC(C)=CCC[C@](C)(O)[C@@H]1CC=C(C)CC1`, the Potency in assay [1] was 54.5 µM (active). In addition, the Potency entry in assay [2], in assay [3], in assay [4], in assay [5], in assay [6] and in [7] was “inactive” in each case. In addition, the Potency entry in [8], in [9], in assay [10], in assay [11], in [17] and in assay [18] was “inactive” in each case. Also, the Potency entry in assay [13], in assay [16] and in [19] was “inactive” in each case.

Consider `CCOc1ccc(N=Nc2ccc(/C=C/c3ccc(N=Nc4ccc(OCC)cc4)cc3S(=O)(=O)O)c(S(=O)(=O)O)c2)cc1`, for which the Potency entry in assay [1], in assay [2], in assay [3], in assay [4], in assay [5] and in assay [6] was “inactive” each time. For the same compound, the Potency result in assay [7], in assay [8], in [9], in [10], in assay [11] and in assay [12] was “inactive” each time. For the same compound, the Potency entry in assay [17], in [18], in assay [13], in assay [15], in [16] and in assay [19] was “inactive” throughout.
